Screening results deposited in PubChem BioAssay by National Center for Advancing Translational Sciences (NCATS).
Pf growth 96h = Primary qHTS for delayed death inhibitors of the malarial parasite plastid, 96 hour incubation; P. falciparum luciferase reporter growth, 96 h; Potency, µM (doses to about 28.7 µM), for the others: top-dose activity change, negative = inhibition, actives largely listed as inhibitors; 320,000 compounds, 6.9% hits
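Infected RBCs, 2% Hct / 0.05% parasitemia final; luciferase-reporter P. falciparum; cpd 96 h, 37 C, 5% CO2; luciferase detection reagent; luminescence.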
Pf growth 48h = Primary qHTS for delayed death inhibitors of the malarial parasite plastid, 48 hour incubation; Potency, µM (titrated, usually from 28.7 µM), for the others: top-dose activity change, negative = inhibition, usual class: inhibitors; P. falciparum luciferase growth in erythrocytes, 48 h; AID 504832, 2011; 310,000 compounds, 5.9% hits
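Firefly luciferase activity from engineered P. falciparum reports growth; inhibitors lower the luminescent signal. Cultures contained 2% hematocrit erythrocytes at 0.1% final parasitemia.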
AMA1 RON2 block = qHTS for Inhibitors of AMA1-RON; Towards Development of Antimalarial Drug Lead: Primary Screen. Potency, µM (top dose mostly 58.2 µM), for inactives: at the top dose activity change, negative = inhibition, usual class: inhibitors. Plasmodium falciparum AMA1 (3D7) - RON2 peptide interaction. AlphaScreen AMA1-biotinylated RON2 peptide binding. AID 720542, 2013. 360,000 compounds, 0.2% hits;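 further: 0% = vehicle wells and -100% = peptide control; nearly all actives have a fitted effect of over 45% in size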
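AMA1 (3D7) with his tag at 25 nM final met compounds first, then biotinylated RON2 peptide at 25 nM; detection used donor plus acceptor beads, 10 µg/mL apiece, read by AlphaScreen after 30 min at room temperature.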
VACV mCherry inh = qHTS for Stage-Specific Inhibitors of Vaccinia Orthopoxvirus: mCherry Reporter Primary qHTS. Vaccinia virus mCherry reporter infection, fluorescence. Potency, µM (highest dose often 36.5 µM), for inactives: at the top dose activity change, negative = inhibition, hits mostly inhibitors. 310,000 compounds, 0.63% hits; calls by dose curve; tested in A549 cells; further: nearly all actives have a fitted effect of over 35% in size
Vaccinia Venus = qHTS for Stage-Specific Inhibitors of Vaccinia Orthopoxvirus: Venus Reporter Primary qHTS; 330,000 compounds, 0.46% hits; Potency, µM (highest dose often 36.5 µM), without a hit: at the highest dose activity change, negative = inhibition, most hits filed as inhibitors; Vaccinia virus Venus reporter expression, fluorescence; calls by dose curve; tested in A549 cells; further: nearly all actives have a fitted effect of over 30% in size
The depositor's hits bear a star; [ ] = another dose, or the depositor's remark. Most compounds without a hit are left out; they make up all but 8.7% or so of the library. Unless noted, the call rests on the fitted dose curve; in most records, active means well fitted curve in the direction sought with a large enough effect; inconclusive means small, poorly fitted or top-dose-only effect, or another doubt; inactive means no such curve, though single readings can be large; an effect the other way counts as inactive or inconclusive. Unless noted, on the % scale 0 is the no-effect control and ±100 the full control effect; potency means the concentration at half of the fitted maximal effect.

How did Cc1ccnc(NC(=O)C2CCN(S(=O)(=O)c3ccc(Cl)c(C(F)(F)F)c3)CC2)c1 do in these assays?
Pf growth 96h: 128%; Pf growth 48h: -10%; AMA1 RON2 block: -2%; VACV mCherry inh: inactive; Vaccinia Venus: -11%

How did CCC(OC(=O)c1cccs1)C(=O)NCc1ccco1 (stereo not given) do in these assays?
Pf growth 48h: -5%; AMA1 RON2 block: -14%

What do the screens show for `Cc1cc2c(c(-c3ccc(Cl)cc3)c1)OC(CNC(=O)Cc1c(C)noc1C)C2` (stereo not given)?
VACV mCherry inh: -15%; Vaccinia Venus: -10%

How did COCCCNC(=O)CSC1=Nc2ccccc2C2=NC(c3ccccc3)C(=O)N12 (stereo not given) do in these assays?
Pf growth 96h: inconclusive; Pf growth 48h: -1%; AMA1 RON2 block: -12%

How did O=C1/C(=C/c2ccccc2Cl)SC(=S)N1CCC(=O)N1CCCCC1CCO (stereo not given) do in these assays?
Pf growth 96h: inconclusive; Pf growth 48h: inconclusive; AMA1 RON2 block: -11%

How did CC1(C)CC2CC(C)(CN2S(=O)(=O)c2ccc(C(=O)Nc3cccc(S(=O)(=O)N4CCOCC4)c3)cc2)C1 (stereo not given) do in these assays?
Pf growth 96h: inconclusive; Pf growth 48h: 2.9µM*; AMA1 RON2 block: -1%

How did COC(=O)CCCC1=CC2=C(c3ccccc3)C(=O)C(C)(OC(=O)C3CCCC3)C(=O)C2=CN1CC1CC1 (stereo not given) do in these assays?
Pf growth 96h: 8.3µM*; Pf growth 48h: inconclusive; AMA1 RON2 block: -2%; VACV mCherry inh: inactive; Vaccinia Venus: -2%

What do the screens show for `O=C(Nc1ccccc1N1CCN(C(=O)c2ccc(Cl)cc2)CC1)c1ccc([N+](=O)[O-])o1`?
Pf growth 96h: -16%; Pf growth 48h: 6.6µM*; AMA1 RON2 block: inconclusive; VACV mCherry inh: inconclusive; Vaccinia Venus: inconclusive

Results for Cc1cc(=O)oc2ccc(OCC(=O)N(Cc3ccc(F)cc3)Cc3ccco3)cc12 ?
Pf growth 96h: inconclusive; Pf growth 48h: 10µM*; AMA1 RON2 block: -10%; VACV mCherry inh: -15%; Vaccinia Venus: -22%

How did CC[C@@]12C(=O)N(c3cccc(Br)c3)C(=O)N1[C@H](c1ccc(F)cc1)[C@@H]1C(=O)N(C3CCCCC3)C(=O)[C@@H]12 do in these assays?
Pf growth 96h: inconclusive; Pf growth 48h: inconclusive; AMA1 RON2 block: -3%; VACV mCherry inh: -5%; Vaccinia Venus: -25%

Results for COc1ccc(NC(=O)CSc2nc3c(c(=O)[nH]2)CN(Cc2ccccc2)CC3)cc1Cl ?
VACV mCherry inh: -2%; Vaccinia Venus: 10%

Results for COc1ccc(CCC(=O)NCc2ccc3c(c2)CCN3C(=O)c2cccc(C)c2)cc1 ?
VACV mCherry inh: -20%; Vaccinia Venus: inconclusive

What do the screens show for `CCOC(=O)c1nnn(CC(=O)N2N=C(c3cc(C)ccc3C)CC2c2ccc(OC)cc2)c1C(=O)OCC` (stereo not given)?
Pf growth 96h: 9.3µM*; Pf growth 48h: 15µM*; AMA1 RON2 block: -4%; VACV mCherry inh: -1%; Vaccinia Venus: -16%

Results for CC(C)c1ccc(NC(=O)CSC2=Nc3ccccc3C3=NC(CCC(=O)NCc4ccco4)C(=O)N23)cc1 (stereo not given) ?
VACV mCherry inh: -11%; Vaccinia Venus: -10%

What do the screens show for `O=C(NC(C(=O)N/N=C/c1c2ccccc2cc2ccccc12)c1n[nH]c(=O)c2ccccc12)c1ccccc1` (stereo not given)?
Pf growth 96h: 13µM*; Pf growth 48h: 12µM*; AMA1 RON2 block: -2%; Vaccinia Venus: -21%

How did Cc1c(C(=O)N2CCCC(C)C2)sc2ncnc(NCCN3CCCCC3)c12 (stereo not given) do in these assays?
VACV mCherry inh: -23%; Vaccinia Venus: -11%

How did COc1cccc(-c2nc(S(=O)(=O)c3ccccc3)c(N3CCC(C)CC3)o2)c1 do in these assays?
VACV mCherry inh: -19%; Vaccinia Venus: -3%

How did COc1ccc(CN(C2CCCC2)S(=O)(=O)c2ccc(-n3cnnn3)c(OC)c2)cc1OC do in these assays?
Pf growth 96h: inconclusive; Pf growth 48h: 15µM*; AMA1 RON2 block: -3%; VACV mCherry inh: -9%; Vaccinia Venus: -21%

How did CC(Oc1ccccc1)C(=O)Nc1nnc(C2CCCCC2)s1 (stereo not given) do in these assays?
Pf growth 96h: 0.0029µM*; Pf growth 48h: 27%; AMA1 RON2 block: -11%; VACV mCherry inh: -19%; Vaccinia Venus: -7%

What do the screens show for `CCN(Cc1ccccc1)C(c1ccc(C(F)(F)F)cc1)c1nnnn1C(C)(C)C` (stereo not given)?
AMA1 RON2 block: -3%; Vaccinia Venus: 4%

How did CC(C)=CC(=O)Nc1ccccc1C(N)=O do in these assays?
Pf growth 96h: -23%; Pf growth 48h: 11%; AMA1 RON2 block: 6.7µM*; VACV mCherry inh: -16%; Vaccinia Venus: -3%

What do the screens show for `CCc1nn(CC(=O)N(C)Cc2ccccc2)c(=O)c2cc3sccc3n12`?
VACV mCherry inh: -7%; Vaccinia Venus: -4%

How did Cc1ccc2cccc(Oc3ncnc4scc(-c5ccccc5)c34)c2n1 do in these assays?
Pf growth 96h: inconclusive; Pf growth 48h: 10µM*; AMA1 RON2 block: 1%[2.32 µM]; VACV mCherry inh: -11%; Vaccinia Venus: -22%

Results for Cc1ccc(NC(=O)c2cnn3c(C(F)F)cc(-c4ccccc4)nc23)c(C)c1 ?
VACV mCherry inh: -15%; Vaccinia Venus: -23%

How did Cc1ccc(OCCn2ncc3ccccc3c2=O)c(C)c1 do in these assays?
Pf growth 96h: -23%; Pf growth 48h: -22%; AMA1 RON2 block: 12%

Results for CCOc1cc(CNCCc2ccc(S(N)(=O)=O)cc2)cc(Cl)c1OCc1ccccc1 ?
Pf growth 96h: 13µM*; Pf growth 48h: 13µM*; AMA1 RON2 block: -4%

Results for Cc1ccc(CNC(=O)c2ccc(N3CCC4(CC3)CC(c3ccccc3)=NO4)c(NC(=O)c3ccc(Br)cc3)c2)cc1 ?
Pf growth 96h: inconclusive; Pf growth 48h: inconclusive; AMA1 RON2 block: -3%; VACV mCherry inh: inactive; Vaccinia Venus: 0%

What do the screens show for `CCN(C(=O)Cn1nnc2sc(-c3ccccc3)cc2c1=O)c1cccc(C)c1`?
VACV mCherry inh: -16%; Vaccinia Venus: -13%

How did COc1ccccc1-c1ccc(=O)n(CC(=O)NC(C)(C)C)n1 do in these assays?
Pf growth 96h: 7.4µM*; Pf growth 48h: 46%; AMA1 RON2 block: -8%; VACV mCherry inh: inactive; Vaccinia Venus: -6%

How did CC(C)c1ccc2[nH]c(O)c(N=NC(=O)c3cccc(S(=O)(=O)N4CCCCC4)c3)c2c1 do in these assays?
Pf growth 96h: 9.3µM*; Pf growth 48h: inconclusive; AMA1 RON2 block: 0%; VACV mCherry inh: inconclusive; Vaccinia Venus: -25%

What do the screens show for `Cc1ccccc1NC(=O)CSc1nnc(Cc2cccn2C)n1-c1ccc(F)cc1`?
Pf growth 96h: 11%; Pf growth 48h: inconclusive; AMA1 RON2 block: -3%; VACV mCherry inh: -10%; Vaccinia Venus: -8%

What do the screens show for `O=C(NCc1ccccc1)c1sc(=S)n2c1[nH]c(=O)c1ccccc12`?
Pf growth 96h: 13µM*; Pf growth 48h: 7%; AMA1 RON2 block: -9%

What do the screens show for `CCN(CC)S(=O)(=O)c1ccc(Nc2cc(C)nc3ncnn23)cc1`?
Pf growth 96h: inconclusive; Pf growth 48h: 15µM*; AMA1 RON2 block: 9%; VACV mCherry inh: -13%; Vaccinia Venus: 1%
